Laboratory results as given in PubChem BioAssay (NCI).
The panel holds about 83,000 compounds, 20% with a hit somewhere; the sample as a whole holds those more often.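 Compound tested at a single concentration for 48 hours in 96-well plates; a percent growth value below 10 was scored as active.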 Unmarked numbers belong to inactive results. Calls of active or inactive are those of the source.

Tested on: KM12 colon
Test: NCI-60 one-dose screen, 48 h (100 = growth as untreated, 0 = no growth, -100 = all killed)
Conditions: 10 µM unless noted

Point of comparison: Clc1ccc(Nc2ncnc3c2sc2ncccc23)cc1, growth 56.2%. Against it:
- CCOC(=O)C1=C(C)NC(SCc2nnc(-c3ccc(Cl)cc3)o2)=NC1c1ccc(Cl)cc1 (stereo not drawn) — higher, 69.8%
- O=Cc1ccc2nc(C(Cl)(Cl)Cl)ccc2c1 — higher, 100%
- CC(CN1CCN(CCOCCO)CC1)CN1c2ccccc2Sc2ccc(Cl)cc21 (stereo not drawn) — lower, 28%
- Clc1ccc(Nc2ncnc3c2sc2ncccc23)c(Cl)c1 — lower, 50.8%
- C#CCNC(=S)N/N=C(\C)c1ccccn1 — lower, 23.5%
- CC(C)NC(=O)OCC#CCOC(=O)NC(C)C — higher, 106%
- Cc1cc(C)c2c(n1)sc1c(Nc3ccc(Cl)cc3Cl)ncnc12 — lower, 49.8%
- CCCCn1cnc(-c2cc(-c3ccccc3)cc(C(F)(F)F)c2)n1 — higher, 101%
- O=C1c2ccccc2C(=O)c2c1oc1ccc3ccccc3c21 — higher, 61.6%
- COC1=CC(c2ccc[nH]2)=N/C1=C\c1[nH]c(C)c(C(=O)CCCCCCCCC(=O)O[C@H]2CC[C@H]3C4CCc5cc(O)ccc5C4CC[C@]23C)c1C (stereo partly drawn) — lower, 17.5%
- CCSc1ccc([C@@H]2[C@@H](N)C(=O)N2c2cc(OC)c(OC)c(OC)c2)cc1 — lower, 19.4%
- COc1ccc2[nH]cc(C(c3ccc(Cl)cc3)N3CCCC3)c2c1 (stereo not drawn) — higher, 101%
- Oc1[nH]c2ccc(Cl)cc2c1/C=c1/ccc2c(c1)N=C(c1ccc(F)cc1)N=2 — lower, 48.6%
- COc1cc(-c2csc(NC(=O)Nc3cccc(C(F)(F)F)c3)n2)cc(OC)c1OC — lower, 34.5%
- O=C(Cc1ccc(Nc2ccnc(C(F)(F)F)c2)cc1)N/N=C/c1ccccc1O — lower, 30.7%
- COc1ccc2nc(C)cc(Nc3ccccc3O)c2c1 — higher, 86.9%
- CN(C)CCOc1nc2c3cccnc3cc(-c3cccc(Cl)c3)c2c2ncccc12 — lower, 14.2%
- Oc1[nH]c2ccccc2c1/C=c1/ccc2c(c1)N=C(c1ccc(C(F)(F)F)cc1)N=2 — lower, 31.6%
- COc1ccc(/C(=C\c2ccc3c(c2)OCO3)C(=O)Nc2nc3ccc(F)cc3s2)cc1OC — higher, 96.3%
- O=C(Nc1ccccc1Cl)Oc1ccc2ccccc2c1 — higher, 95.9%
- Nc1nc2c(c3ncccc13)C(c1ccccc1)Cc1ncccc1-2 (stereo not drawn) — lower, 50.4%
- COc1ccccc1NC(=O)OCC12COCN1COC2 — higher, 107%
- COc1cc2c(cc1C)NC(=O)/C2=C\c1c[nH]c2ccccc12 — lower, 24.3%
- C=C(C)[C@@H]1CC[C@]2(C)[C@H](CC=C3[C@@H]4C[C@](C)(C(=O)N5CCN(C)CC5)CC[C@]4(C)CC[C@]32C)[C@@]1(C)CCC#N — lower, 53.6%
- COc1ccc(NC(=O)/C=C/c2ccc(Cl)c(Cl)c2)cn1 — higher, 78.2%
- CC(C)c1[nH]ncc1-c1nc2ccc3[nH]ncc3c2c2c1CCCC2 — lower, 17.4%
- COc1ccc(NC(=O)c2ccc(C(F)(F)F)nc2Nc2ccc(Cl)cc2C)cc1Cl — lower, 24.3%
- C/C=C(\C)C(C(=O)NC1CCCCC1)N(C(=O)C1CCc2cc(F)ccc2O1)c1ccc([N+](=O)[O-])cc1 (stereo not drawn) — higher, 95.8%
- O=C(Cn1nncc1CN1C(=O)CSC1=O)Nc1ccc(F)cc1 — higher, 106%
- C=CCn1c(C)nc2cc(Nc3nc(N4CCCC4)nc4nc[nH]c34)ccc21 — lower, 13.1%
- Cc1ccc(NC(=O)c2nc(S(C)(=O)=O)oc2-c2ccc(F)cc2)cc1Nc1ccc2ncn(C)c(=O)c2c1 — higher, 59.2%

In the case of CCCc1n(Cc2ccc3ccccc3c2)c2ccccc2[n+]1Cc1ccc2ccccc2c1, the growth is reported as -75% (active).
In the case of COc1ccc(/C=C(/C(=O)N2CCN(c3ccccc3)CC2)c2cc(OC)c(OC)c(OC)c2)cc1O, the growth is reported as 9.6% (active).
For C[C@]12CCc3nc(Nc4ccc(O)cc4)sc3C1=CC[C@@H]1[C@@H]2CC[C@]2(C)/C(=N/NC(N)=S)CC[C@@H]12, the growth was -64.9% (active).
With NCCCOc1cc2ccccc2cc1C(=O)NCCCOc1cc2ccccc2cc1C(=O)Nc1ccc(Cl)cc1O the growth was -2.6% (active).
With CCC(C)C1NC(=O)c2nc(oc2-c2ccccc2)-c2csc(n2)-c2csc(n2)-c2nc(oc2C)-c2coc(n2)CNC(=O)C(C(C)CC)NC1=O (stereo not drawn) the growth was -73.9% (active).
For CCCCNCC(O)c1cc(-c2ccc(C(F)(F)F)cc2)nc(-c2ccc(C(F)(F)F)cc2)c1 (stereo not drawn), the growth was -89.2% (active).
